An excerpt weighted towards active compounds, which were near 3.1% of everything screened.
RAD54 branch = inhibitors of human RAD54 branch migration, primary screen, biochemical, fluorescence, single point | DNA repair and recombination protein RAD54-like (Homo sapiens), Q92698 | RAD54 Holliday junction branch migration, FAM/BHQ fluorescence | inhibition, % at 10.4 µM | 0.14% of 360,000 active | AID 602329, 2012;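 active = mean normalized replicate activity at least 40 and at least half of replicates scoring 40 or more; inconclusive = only one of the two criteria met; inactive = mean below 40 and under half of replicates reaching 40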;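 note: 0% = median of neutral control wells and 100% = median of positive control wells; inhibitors cause a drop in the FAM fluorescence signal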
DENV2 CPE = inhibitors of DENV2 cytopathic effect, primary screen, cell-based, plate reader, single concentration; DENV2-infected cells, cytopathic effect rescue; CPE inhibition, % at 9.99 µM; 1.7% of 350,000 active; AID 651640, 2012; in the data active = CPE inhibition above about 20%, passing the limit was not always enough; inconclusive = no clear call, values can overlap the other calls; tested in BHK-21 cells;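 note: 0% = median of neutral control wells and 100% = median of positive control wells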
GSIS activator = GLuc luminescence reporter in INS-1E cells, primary screen for activators of glucose-dependent secretion of insulin | INS-1E GLuc reporter insulin secretion, 2-3 h | activation, % at 16.6 µM | 0.61% of 370,000 active | AID 743287, 2014;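 active = lowest replicate activation of at least 40%, so every replicate reaches that level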;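 note: 0% = median of neutral control wells and 100% = median of IBMX positive control wells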
RAD52 anneal inh = RAD52 DNA annealing inhibitors, primary screen, biochemical, FRET, single point, set 2. recombinant RAD52 DNA annealing, FRET fluorescence. inhibition, % at 18.7 µM. 0.46% of 360,000 active;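 active = every replicate showing at least 50% inhibition; inconclusive = mean inhibition at least 50% but not in every replicate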
MLL AF4-AF9 inh = inhibitors of AF4 peptide binding to AF9, primary screen, biochemical, AlphaScreen, biotin-AF4 peptide, FLAG-AF9, single point. inhibition, % at 10 µM. AID 651704, 2012. 0.47% of 350,000 active;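 active = every replicate reaching a set inhibition limit, whatever the replicate mean, cut at about 25% in these data; inconclusive = mean inhibition reaches that limit but some replicates miss it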;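 note: 0% = plate neutral control median and 100% = total signal loss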
dFosB activator = activators of delta FosB homodimer, primary screen, biochemical, fluorescence polarization, TAMRA-CDK5 oligo, single point; AID 493131, 2011; 0.99% of 340,000 active; Protein FosB (Mus musculus), P13346; purified delta FosB; percent of positive-control signal above neutral wells; activation, % at 25 µM;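 active = mean activation above about 17%, with every replicate also reaching it, limit read from the data, passing the limit was not always enough; inconclusive = only one of the two conditions met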
Target sequence (P13346 whole entry, looked up): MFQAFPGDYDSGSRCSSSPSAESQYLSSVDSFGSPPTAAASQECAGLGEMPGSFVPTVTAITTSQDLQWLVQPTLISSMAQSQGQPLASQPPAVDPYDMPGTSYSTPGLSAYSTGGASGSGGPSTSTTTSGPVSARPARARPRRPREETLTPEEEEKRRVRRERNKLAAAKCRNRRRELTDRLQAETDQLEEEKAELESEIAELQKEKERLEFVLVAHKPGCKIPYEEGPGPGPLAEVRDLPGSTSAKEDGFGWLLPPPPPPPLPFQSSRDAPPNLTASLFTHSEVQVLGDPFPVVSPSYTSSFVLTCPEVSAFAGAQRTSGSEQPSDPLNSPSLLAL
Alpha interfer = AlphaScreen signal interference counter-screen, dose response, artefact control, biochemical, cherry-picked samples, luminescence | shares compounds with MLL AF4-AF9 inh | AC50, µM (highest dose often 12 µM), inactives show at the highest dose activity change, negative = inhibition | 45% of 530 active; cut-off not given, nearly all actives have AC50 up to about 14 µM
DNA binder FP = DNA-binding compounds via dye displacement, dose response, artefact control for RAD52 inhibitor project, biochemical, fluorescence polarization, cherry-pick; shares compounds with RAD52 anneal inh; Salmon sperm DNA/acridine orange FP displacement; AC50, µM; 8% of 1,000 active; AID 652128, 2013;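 active = fitted half-maximal concentration for signal loss at or below twice the highest dose tested, in every separate run, actives reach about 64 µM in these data; inconclusive = runs disagree, or flat partial signal loss, or poor fit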
Starred values were filed as active, the others as inactive; i = inactive; ? = inconclusive; . = no result given.

SMILES	RAD54 branch	DENV2 CPE	GSIS activator	RAD52 anneal inh	MLL AF4-AF9 inh	dFosB activator	Alpha interfer	others
COc1cccc(-c2ccc([C@@H]3[C@@H](CO)N(C(=O)C4CC4)C34CN(C(C)=O)C4)cc2)c1	.	4	7	-22	-1	.	.
NCCCC[C@@H]1NC(=O)c2cc([N+](=O)[O-])cc(F)c2NCCCC[C@@H](C(N)=O)NC(=O)CNC1=O	29	9	8	-198	42*	9	-26%
CC(C)(C)C1=CC(=Nc2ccccc2N)C=C(C(C)(C)C)C1=O	.	9	3	-14	73*	-3	2.7µM*
O=C(N/N=C\c1c(O)ccc2ccccc12)c1ccc(O)cc1	-3	-9	4	-19	-4	?	.
O=C(O)CCCNc1cc(N2CCN(C(=O)c3ccco3)CC2)c2noc3c2c1C(=O)c1ccccc1-3	-11	4	-5	i	37*	-82	-21%
Cc1cccc(NC(=O)CSc2nc(N)c(NC(=O)c3cccs3)c(=O)[nH]2)c1	4	5	-3	-9	-2	-1	.
CCc1nc2ccc(C(=O)NC3CCN(Cc4ccccc4)CC3)cn2c1N(C)Cc1ccc(N(C)C)cc1	9	-6	-3	-8	52*	.	8.5µM*
C[C@@H]1CN([C@H](C)CO)C(=O)c2cc(C#CCN(C)C)cnc2O[C@H]1CN(C)C(=O)c1ccc2c(c1)OCO2	-12	-3	-1	-5	1	.	.
COc1ccc(S(=O)(=O)Nc2ccc3c(c2)C(=O)N([C@H](C)CO)C[C@@H](C)[C@@H](CN(C)C(=O)CCC(F)(F)F)OCCCC[C@@H](C)O3)cc1	6	1	-19	29	-1	.	.
C[C@@H]1CN([C@@H](C)CO)C(=O)Cc2cc(NC(=O)c3ccncc3)ccc2O[C@@H]1CN(C)C(=O)Nc1cccc2ccccc12	2	-9	7	-18	-1	.	.
CN1CCN(CCCCOc2ccccc2C=O)CC1	19	1	8	87*	33*	4	-36%	DNA binder FP=i
CC[C@H](C)Cc1cn([C@@H](CCCCN)C(=O)NCCCCCCCCCCC(=O)N2CCNCC2)nn1	-3	-4	40*	77*	?	7	.	DNA binder FP=i
CCCC#Cc1ccc([C@H]2[C@H](CO)N3C(=O)CN(C(=O)Nc4ccc(F)cc4)C[C@@H]23)cc1	.	-2	-21	-9	4	.	.
C#CCOCCOCCOCCNc1nc(N2CCN(C(=O)[C@H](CCCN=C(N)N)n3cc(C(N)[C@@H](C)CC)nn3)CC2)nc(N2CCN(C(=O)[C@H](CCCCN)n3cc([C@@H](N)CC(N)=O)nn3)CC2)n1 (stereo partly drawn)	-38	3	2	66*	37*	13	-13%	DNA binder FP=i
COc1cccc(NC2=C(NCCO)C(=O)c3ccccc3C2=O)c1	-11	?	1	-7	38*	5	14µM*
CN(C)S(=O)(=O)c1ccc(C(=O)Nc2ccccc2[N+](=O)[O-])cc1	-2	-4	.	0	2	-3	.
CCOC(=O)c1c(C)n(C)c2cc(Br)c(OC)cc12	.	.	32	-9	2	-4	.
c1ccc(-c2cc(NCCN3CCCCC3)c3ccccc3n2)cc1	106*	1	29	89*	8	8	.	DNA binder FP=i
CN(C)c1ccc(N=Nc2ccccc2Br)cc1	3	-11	-10	-14	35*	-2	12µM*
COC(=O)[C@H](Cc1ccccc1)NC(=O)Cn1cnc2c(OCc3ccccc3)ncnc21	4	-1	-7	-9	-3	-6	.
CC1(C)CNc2cc(N)ccc2S1	.	13	-8	-1	63*	-10	2.3µM*
CCC(=O)Nc1ccc2c(c1)OC[C@@H](C)N(C(=O)NC(C)C)C[C@H](C)[C@H](OC)CN(C)C2=O	2	14	2	-2	-1	.	.
COCC(=O)N1CCC2(CC1)CN(Cc1ccccc1Cl)[C@@H](CO)c1c2c2ccc(OC)cc2n1C	.	.	-28	.	.	.	.
Cc1cc(-c2cc(NC(=O)Cc3c(C)[nH]c4ccccc34)ccc2N(C)c2cccnc2)ccc1F	.	5	.	-40	.	.	.
Cc1cc(C)n(-c2nc(NCCN(C)C)c3c4c(sc3n2)CCCC4)n1	.	-17	53*	83*	8	?	.	DNA binder FP=i
SMILES	RAD54 branch	DENV2 CPE	GSIS activator	RAD52 anneal inh	MLL AF4-AF9 inh	dFosB activator	Alpha interfer	others
NCCCC[C@@H]1NC(=O)c2cc([N+](=O)[O-])cc(F)c2NCCCC[C@@H](C(N)=O)NC(=O)[C@H](CCC(N)=O)NC1=O	22	-7	9	80*	27*	15	.	DNA binder FP=i
COCC(=O)Nc1ccc2c(c1)C(=O)N(C)[C@H]1CC[C@H](CC(=O)NCc3ccc(OC)cc3)O[C@@H]1CO2	-7	8	3	.	.	.	.
CCOC(=O)c1c(C)n(-c2ccc(C)cc2)c2ccc(OCC(O)CNCCCO)cc12 (stereo not drawn)	.	5	24	83*	27*	9	-19%	DNA binder FP=i
O=S(=O)(c1ccc(-c2ccccc2)cc1)N1C[C@@H]2N[C@H](C1)C2c1ccc(-c2cncnc2)cc1 (stereo partly drawn)	.	2	3	28	-1	.	.
COc1ccc2c3c([nH]c2c1)[C@H](CO)N(C(=O)Nc1ccc(F)cc1)CC31CCN(Cc2cc(-c3ccccc3)on2)CC1	.	-6	3	0	-1	.	.
CN=c1scc(-c2ccccc2F)n1/N=C(\C)c1cccnc1	.	-1	-6	-13	37*	1	-31%
Cn1c(=O)c2c(SCC(=O)Nc3ccccc3F)nc(-c3ccccc3F)nc2n(C)c1=O	-5	-4	15	-4	-5	15	.
COc1ccc(NC(=O)CCN2CCN(c3ccc(F)cc3)CC2)cc1	-6	-3	-19	-8	0	0	.	DNA binder FP=i
C[C@@H]1CN([C@@H](C)CO)C(=O)Cc2cc(NS(=O)(=O)c3cn(C)cn3)ccc2O[C@H]1CN(C)C(=O)Nc1cccc2ccccc12	-6	10	1	-11	3	.	.

Assay outcomes from PubChem.
